We go through 99 molecules from PubChem BioAssay AID687 (PCMD, 2007).

Hit rate of the full screen: of about 33,000 compounds, about 95 (0.3%) were called active.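 Rule for the calls: active = inhibition above 40% in the primary screen; inactive = the rest.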 What follows is part of a selection rich in actives, with near analogues and random picks from the rest.

The target in this assay is Coagulation factor XI (Homo sapiens) (UniProt P03951). The experiment in a line: human FXIa protease inhibitors, primary screen, biochemical, single compound per well (AID 687).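 Note: 0% = enzyme without compound and 100% = blank wells lacking enzyme.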 The following applies: purified human FXIa, fluorogenic AMC substrate cleavage; at 10 µM; stronger effect = higher value.
Chain of Coagulation factor XI (Homo sapiens) (P03951 19-387 limits assumed): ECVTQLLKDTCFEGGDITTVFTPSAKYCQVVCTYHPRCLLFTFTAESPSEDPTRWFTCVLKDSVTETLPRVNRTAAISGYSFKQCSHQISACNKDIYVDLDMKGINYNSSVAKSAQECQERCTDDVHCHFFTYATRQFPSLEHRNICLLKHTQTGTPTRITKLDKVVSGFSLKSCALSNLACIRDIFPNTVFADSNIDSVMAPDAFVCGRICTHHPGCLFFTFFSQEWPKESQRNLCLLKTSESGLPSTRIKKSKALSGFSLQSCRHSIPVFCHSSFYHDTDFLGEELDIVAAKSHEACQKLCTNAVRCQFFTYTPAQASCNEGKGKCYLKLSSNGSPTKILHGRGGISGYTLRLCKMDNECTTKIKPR
Chain of Coagulation factor XI (Homo sapiens) (P03951 388-625 limits assumed): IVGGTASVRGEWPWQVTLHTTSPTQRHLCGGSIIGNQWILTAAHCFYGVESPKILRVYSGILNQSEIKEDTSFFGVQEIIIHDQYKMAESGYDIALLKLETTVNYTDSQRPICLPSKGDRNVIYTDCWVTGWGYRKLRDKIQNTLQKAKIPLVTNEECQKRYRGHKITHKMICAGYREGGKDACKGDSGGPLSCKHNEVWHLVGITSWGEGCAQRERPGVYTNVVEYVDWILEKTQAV
The term inhibition denotes the relative decrease from the control value, in per cent. For the molecule `Cc1ccccc1N1CCN(CCCOc2ccc3c(C)cc(=O)oc3c2)CC1`, the inhibition is 3.75% (inactive).

In the case of `O=C(CCn1c(SCC(=O)c2ccccc2)nc2ccccc2c1=O)NCc1ccc(F)cc1`, the inhibition was -1.87% (inactive). With `CCOc1ccc(C(=O)Nc2ccncc2)cc1`, the inhibition is -1.05% (inactive). With `O=C(CN1CCCCCC1)N1c2ccccc2Sc2ccc(C(F)(F)F)cc21`, the inhibition was 2.04% (inactive). Take `COC(=O)c1ccc(CSc2ccc3nnc(-c4ccccc4)n3n2)o1`: the inhibition is 1.01% (inactive). Consider `O=C(NC1CCCCC1)c1ccc(CNc2c(N3CCOCC3)c(=O)c2=O)cc1`, for which the inhibition is -0.69% (inactive). Then `CC(=O)Nc1cccc(Oc2cc(C#N)c(C#N)cc2N2CCOCC2)c1`, with 2.12% (inactive); and `CC1(C)Cc2c(sc3nc(SCC(=O)NCc4ccccc4)n(-c4ccccc4)c(=O)c23)CS1`, with 1.32% (inactive). Consider `CC(C)(C)NC(=O)CN(Cc1cccs1)C(=O)CNS(=O)(=O)c1ccccc1`, for which the inhibition was -7.23% (inactive).

Regarding `C=CCC(NCc1ccco1)c1ccc(OC)cc1` (centres undefined), the inhibition is 4.05% (inactive). On to `CCC1(C)Cc2c(sc3nc(SC)nc(N)c23)CO1` (centres undefined), for which the inhibition is 14.2% (inactive). Then `CC1(C)N=C(c2ccccn2)C(C)(C)N1O`, with -1.83% (inactive); and `O=C(O)CCN=C1CCc2ccccc2N1`, with 5.95% (inactive); and `Cc1cc(C)n(C(=O)CCNC(=O)c2ccccc2Cl)n1`, with -5.37% (inactive). `O=C(CN1CCN(C(=O)c2ccco2)CC1)Nc1ccc2c(c1)OCO2`: the inhibition is -13.2% (inactive).

For `CCOC(=O)c1cnc(SCC(=O)Nc2ccccc2C(=O)OC)nc1N`, the inhibition was -1.2% (inactive). Then `N#C/C(=C(\O)CCl)c1nnc2n1CCCCC2`, with -2.88% (inactive). Turning to `CC(C)NC(=O)CSc1ccccc1C(=O)NCc1ccc2c(c1)OCO2`, the inhibition is 6.02% (inactive). `O=c1c2ccccc2nc(N/N=C/c2ccccc2)n1O`: the inhibition was 6.82% (inactive). Then `COc1ccc(NC(=S)N2N=CCC2c2ccccc2)cc1` (centres undefined), with 0.63% (inactive); and `COC(=O)C(C(=O)Nc1cccc(C)n1)C1CCCCCC1` (centres undefined), with -11.6% (inactive); and `CCCc1nc2oc3c(OCC)ncnc3c2c2c1COC(C)(C)C2`, with 26% (inactive). As to `Cc1cccc(C)c1NC(=O)CSc1nnc(-c2ccccc2)n1Cc1ccc2c(c1)OCO2`, the inhibition was 3.72% (inactive). Turning to `CC1(C)CC(=O)NC=C(c2ccccc2)C1`, the inhibition was 2.57% (inactive). Then `CC1CCC2(CC1)NC(=O)N(CC(=O)c1cccn1C)C2=O` (centres undefined), with -10.7% (inactive); and `Cc1ccc(OCCCC(=O)Nc2ccc(N3CCOCC3)cc2)cc1`, with 3.13% (inactive); and `CCn1c(SCC(=O)Nc2ccc(OC)c(OC)c2)nnc1-c1c[nH]c2ccccc12`, with 7.43% (inactive). Regarding `O=C(C(NS(=O)(=O)c1cccc2nsnc12)c1ccccc1)N1CCN(c2ccccc2)CC1` (centres undefined), the inhibition was 4.95% (inactive). On to `Cn1c(CC(=O)Nc2ccccc2)nnc1SCC(=O)c1ccccc1`, for which the inhibition is -6.46% (inactive). `CCOC(=O)C1=C(C)NC2=C(C(=O)CC(C)(C)C2)C1c1ccsc1` (centres undefined): the inhibition is 1.22% (inactive). Turning to `C=CCN(C(=O)Cn1ncc2c1-c1cc(C)ccc1OC2)c1ccccc1`, the inhibition was 7.94% (inactive). Then `Cc1cccc(N2CCN(C(=O)c3cnn4c(C(F)F)cc(-c5ccccc5)nc34)CC2)c1C`, with 3.2% (inactive); and `CC(=O)Nc1ccc(NC(=O)CSCc2cnn(-c3ccccc3)c2-n2cccc2)cc1`, with 6.64% (inactive); and `CCOCc1nnc(NC(=O)CSc2ccc(C)cc2)s1`, with -2.27% (inactive). Take `CCN(CC)C(=O)CSc1nnc(C2CCCCC2)o1`: the inhibition is 5.02% (inactive). As to `Cc1ccc(-c2noc(CSc3nnc(-c4ccncc4)n3-c3ccc(F)cc3)n2)cc1`, the inhibition is 4.76% (inactive). For the molecule `COc1ccccc1NC(=O)/C=C/C(N)=O`, the inhibition is 4.44% (inactive).

`O=C(CCN1c2ccccc2Sc2ccccc21)Nc1ccccc1`: the inhibition was -11.6% (inactive). Then `CCCC(O)(c1ccc(OC)cc1)C(CN(C)C)c1ccccc1` (centres undefined), with -1.37% (inactive).

With `O=C(COc1ccc(Cl)cc1)NCCSc1ccccc1`, the inhibition is 6.47% (inactive). As to `Cc1cccc(Cn2c(SCCO)nc3c2c(=O)n(C)c(=O)n3C)c1`, the inhibition was -5.34% (inactive). Turning to `CC1CCCCC1NC(=O)C1CCCN1S(=O)(=O)c1cccc2nsnc12` (centres undefined), the inhibition was 7.4% (inactive). Then `COc1cc(S(=O)(=O)N(Cc2cccs2)C2CC2)ccc1-n1cnnn1`, with 6.31% (inactive); and `Nn1c(SCC(=O)NC2CCCC2)nnc1-c1ccccc1F`, with -0.95% (inactive); and `CC(C)(C)c1nc2ccccc2c(=O)n1N1C(=O)c2ccccc2C1=O`, with 2.66% (inactive).

With `CCc1cccc(C)c1N(C(=O)Cn1c(CO)nc2ccccc21)C(C)COC` (centres undefined), the inhibition is 20.8% (inactive). Consider `O=C(CCCn1c(SCC(=O)c2ccccc2)nc2ccccc2c1=O)NCC1CCCO1` (centres undefined), for which the inhibition is 7.29% (inactive). Then `CC(=O)c1c(C)[nH]c(C(=O)NCc2ccc(C)cc2)c1C`, with 4.49% (inactive); and `Cc1cccc(NC(=O)CN2C(=O)CNC2=O)c1`, with 7.39% (inactive); and `CCOc1ccc(C(=O)NCCCN2CCCC2=O)cc1`, with -9.62% (inactive). Then `O=C(Cc1c(F)cccc1Cl)N1CCN(C(=O)c2ccco2)CC1`, with 2.75% (inactive); and `Cc1[nH]n(-c2ccc(Cl)cc2)c(=O)c1/C=N/n1c(C)nc2ccccc2c1=O`, with 4.91% (inactive); and `CCOc1cccc(NC(=O)Cn2nc(-c3ccc4c(c3)OCCO4)ccc2=O)c1`, with -4.23% (inactive). As to `CCOC(=O)c1cnc2sccn2c1=O`, the inhibition was 6.51% (inactive). Then `C=CCn1c(N)cc(=O)nc1SCC(=O)Nc1cccc2ccccc12`, with 9.45% (inactive). Then `O=C(O)CSCc1ccc(C(=O)O)o1`, with 0.52% (inactive); and `COc1ccc(-n2cnc3cc(NCc4ccco4)ccc32)cc1`, with 4.4% (inactive); and `CC(C)(C)Oc1ncc(Br)c(OC(C)(C)C)n1`, with -4.12% (inactive).

For the molecule `O=C(COc1ccc(Cl)cc1)Nc1ccccc1CO`, the inhibition is 2.06% (inactive). Then `Cc1cc(C(=O)Nc2c(C)nn(Cc3ccccc3)c2C)on1`, with 9.91% (inactive). As for `CCn1c(CC(=O)Nc2ccc(C)cc2)nnc1SCC(=O)Nc1nc(C)cs1`, the inhibition is 0.06% (inactive). Then `COc1ccccc1N(C(=O)Cn1nnc2ccccc21)C(C(=O)NCc1ccco1)c1ccc(C)o1` (centres undefined), with -1.36% (inactive); and `CCc1ccc(CNC(=O)CCc2nc(-c3cccs3)no2)cc1`, with 5.18% (inactive); and `COc1ccccc1NC(=O)C1CCCN(c2cc(C)nc3ncnn23)C1` (centres undefined), with -7.53% (inactive). Then `COC(=O)c1ccc(Sc2ccc(F)cc2)c(N)c1`, with 1.93% (inactive). As to `COC(=O)CNS(=O)(=O)c1ccc(OC)cc1`, the inhibition was 0.19% (inactive). Then `CC(C)C(=O)Nc1nnc(Sc2ccc(N(C)C)cc2)s1`, with -3.42% (inactive). With `COC(=O)C1=C(C)Nc2ncnn2C1c1cccnc1` (centres undefined), the inhibition was -8.85% (inactive).

Regarding `CN(C)CCNC(=O)C(C(=O)c1ccccc1)n1ccccc1=O` (centres undefined), the inhibition is -0.81% (inactive). Then `Cc1ccc(OCC(=O)N/N=C\c2ccco2)c(C)c1`, with 8.22% (inactive); and `CC1=NN(C(C)C)C(=O)C1`, with 28.4% (inactive). Then `COc1ccc(CN2CCn3ncc(C(=O)Nc4ccc(Cl)cc4Cl)c3C2=O)cc1`, with 8.32% (inactive); and `COC(=O)C1C(=O)NCC1c1ccc(C)cc1` (centres undefined), with 8.67% (inactive); and `CCCOc1ccc(C2NC(=O)NC(c3ccccc3)=C2C(C)=O)cc1OCC` (centres undefined), with -6.35% (inactive). Then `Cc1cc(C(=O)OC(C)C(=O)Nc2cccc(S(=O)(=O)N3CCOCC3)c2)c(C)o1` (centres undefined), with -5.93% (inactive).

As for `CCC(CC)C(=O)N1CC(=O)Nc2ccc(Br)cc2C1c1ccccc1` (centres undefined), the inhibition was -3.26% (inactive). Then `CC1CCC(N2CC(=O)N(Cc3ccc4c(c3)OCO4)C(c3ccc(F)cc3)C2=O)CC1` (centres undefined), with 1.08% (inactive); and `O=C(CN1CCSCC1)N/N=C/c1ccc(F)cc1`, with -8.31% (inactive).

Turning to `COc1ccc(N(CC(=O)NC2CCCCC2)S(=O)(=O)c2c(C)[nH]c(=O)[nH]c2=O)cc1`, the inhibition was 8.86% (inactive). Then `O=C1CSC(c2ccc(Cl)cc2)N1` (centres undefined), with -2.99% (inactive); and `C/C(=N\NS(=O)(=O)c1ccc(Br)cc1)c1cccs1`, with 7.3% (inactive). For `COc1ccc(Cl)cc1C(=O)Nc1ccc(N(C)C(C)=O)cc1`, the inhibition is 13.5% (inactive). Then `Oc1ccccc1CNc1ncc(Br)cc1Br`, with -10.8% (inactive); and `COCCn1c(C)cc(C2=NNC(=Nc3ccc(F)cc3)SC2)c1C`, with -6.11% (inactive). Then `Cc1nc(NNC(=O)c2ccccc2)cc(-c2ccccc2)n1`, with -2.36% (inactive); and `CCNC(=O)N1CCNC(=O)C1CC(=O)Nc1ccc(C(=O)OCC)cc1` (centres undefined), with -0.73% (inactive). Then `Cc1cc(=O)oc2ccc(OCC(=O)O)cc12`, with -9.94% (inactive); and `O=C(CNS(=O)(=O)c1ccc(Br)s1)N1CCN(C(=O)c2ccco2)CC1`, with -4.45% (inactive); and `COc1ccc(-c2cn(-c3ccc(C)cc3)c(=O)n2CC(=O)Nc2ccc(OC)c(OC)c2)cc1`, with -1.74% (inactive). As for `CCOC(=O)c1c(C)nc2c(c1C)c(=O)oc1ccccc12`, the inhibition was 43.4% (active).

For the molecule `Cn1nnnc1SCC(=O)N1CCN(C(c2ccccc2)c2ccccc2)CC1`, the inhibition was -3.99% (inactive). Then `CCOc1ccc(C(O)Cc2nc3ccccc3n2C)cc1` (centres undefined), with 4.61% (inactive); and `O=C(CSCc1ccccc1)N1CCc2ccccc21`, with 1.56% (inactive); and `CCOc1ccc(NC(=O)CCS(=O)(=O)c2ccc3c(c2)CCCN3C(=O)CC)cc1`, with 19.3% (inactive). In the case of `Nc1nc(SCc2ccccc2Cl)n[nH]1`, the inhibition was -1.35% (inactive). Then `Cc1ccc(-c2csc(NC(=O)c3cccs3)n2)cc1`, with -11.7% (inactive). As to `COC(=O)/C(=C\Nc1ccccc1)NC(=O)c1ccc(Cl)cc1Cl`, the inhibition was 7.22% (inactive). As to `CCCC(C(=O)NCc1ccco1)N(C(=O)CNS(=O)(=O)c1ccccc1)C1CCCC1` (centres undefined), the inhibition is -1.8% (inactive).

Take `COCCCNC(=O)C1CC(=O)N(CCc2ccccc2)C1` (centres undefined): the inhibition is 7.75% (inactive).
